aSyn UTR act: Activators working through SNCA 5'UTR binding (MLPCN); activity score, % (tested at 7.5 µM), hits read low; alpha-synuclein 5'UTR reporter, activators screen; 7.1% of 300,000 active; in the data active = activity score below about -60%
An asterisk follows results filed as active. Only a sample is shown.

SMILES | aSyn UTR act
CCCCCCOC(=O)c1ccccc1N | -136*
O=C(C1CC(c2ccc(F)cc2)=NO1)N1CCC2(CC1)OCCO2 (centres undefined) | -127*
C=C1C(=O)O[C@@H]2C[C@@H](C)[C@@H]3C=CC(=O)[C@@]3(C)[C@@H](O)[C@H]12 | 119
CC(=O)OC(C)(C)/C=C/C(=O)C(C)(O)C1[C@H](O)C[C@@]2(C)C3CC=C4C(CC[C@@H](O)C4(C)C)[C@]3(CO)C(=O)C[C@]12C (some centres undefined) | 86
Cc1cc([N+](=O)[O-])c2ccccc2[n+]1[O-] | 127
C=C1C(=O)O[C@H]2C[C@@H](C)[C@@H]3C=CC(=O)[C@@]3(C)C[C@H]12 | -151*
Cc1ccc(/C=C2\C(=O)NC(=S)N(c3ccc(F)cc3)C2=O)s1 | -116*
CN(C)C(=O)On1c(-c2ccccc2)nc2ccc(Cl)cc21 | -71*
Nc1ccc2c(c1)Cc1ccccc1-2 | -175*
CCCCCn1c(=O)c(C(=O)Nc2ccccc2C)c(O)c2ccccc21 | -83*
O=C(Nc1ccccc1)c1cccn(Cc2ccccc2)c1=O | -96*
CN(C)c1ccc(/C=C/C=C/c2sc3ccccc3[n+]2C)cc1 | 60
CC(=O)Nc1ccc(OC(=O)N2CCCCC2)cc1 | 69

Bioassay records from PubChem.
